The text below walks through data of PubChem BioAssay (Tox21).

Structures are written as SMILES. Values without a mark were called inactive. Results filed as inconclusive are left out. Active and inactive are the calls of the source. Unless noted, calls come from the whole dose curve; as a rule, active = well fitted curve in the direction sought with a large enough effect in the repeat runs; inconclusive = weak or mixed curves; inactive = no such curve, though single readings can be large; an effect the other way counts as inactive or inconclusive.

Test [1] can be described thus: qHTS assay to identify small molecule antagonists of the estrogen related receptor signaling pathway with the pleiotropic PPARgamma coactivator (PGC) from Tox21 10K library - cell viability counter screen (AID 1224840; active = well fitted cell-killing curve with a large enough effect in the repeat runs, not every such curve was filed as active; note: nearly all actives have a fitted effect of over 40% in size; note: potency is the fitted concentration of half-maximal effect). The method, boiled down:
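PGC/ERR cells (2,000/well) plated 6 h, then compound-treated for 17.5 h at 37 C. Viability measured by CellTiter-Fluor fluorescence after 30 min at 37 C, multiplexed with the pathway assay.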
On the technique in general: qHTS replaces the single test concentration by a dilution series.

A short description of test [2]: qHTS assay to identify small molecule antagonists of the estrogen related receptor signaling pathway with the pleiotropic PPARgamma coactivator (PGC) from Tox21 10K library (AID 1224841; call rule not given here; note: actives are mostly falling curves and most rising ones were filed inactive; nearly all actives have a fitted effect of over 50% in size; note: potency is the fitted concentration of half-maximal effect). The procedure, abridged:
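PGC/ERR cell line, 2,000 cells/well, pre-incubated 6 hours at 37 C, then exposed to compounds for 18 hours at 37 C; luciferase read with One-Glo luminescence after 30 min at room temperature.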

Test [3] is described as follows: qHTS assay to identify small molecule agonists of the estrogen related receptor signaling pathway with the pleiotropic PPARgamma coactivator (PGC) from Tox21 10K library (AID 1224842). Note: nearly all actives have a fitted effect of over 15% in size. The procedure, abridged:
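PGC/ERR reporter cell line, 2,000 cells per well, incubated 6 h at 37 C before 23 nL compound in DMSO was added. After 18 h at 37 C, One-Glo luminescence read following 30 min at room temperature.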

Test [4] addresses Thyrotropin receptor (Homo sapiens) (UniProt P16473). The test can be described thus: qHTS assay to identify small molecule agonists of the thyroid stimulating hormone receptor (TSHR) signaling pathway (AID 1224843; calls by dose curve; note: nearly all actives have a fitted effect of over 45% in size). The method, boiled down:
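Steps: seed 800 TSHR-HEK293 cells per well; add test compound and hold 30 min at ambient temperature; dispense cAMP-d2 then anti-cAMP cryptate; incubate 1 h at ambient; measure fluorescence intensity.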

Test [5] is described as follows: qHTS assay to identify small molecule agonists of the hypoxia (HIF-1) signaling pathway - cell viability counter screen (AID 1224844; calls by dose curve; note: nearly all actives have a fitted effect of over 50% in size). The method, boiled down: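 HRE-bla ME-180 cells, 2,000/well in 0.5% dialyzed FBS medium, treated 17 h at 37C with compounds. Viability read in the same wells as the bla reporter, by CellTiter-Glo luminescence after 30 min at room temperature.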

Test [6] in a line: qHTS assay to identify small molecule agonists of the hypoxia (HIF-1) signaling pathway (AID 1224846; active = well fitted activation curve with a large enough effect in the signal ratio in the repeat runs, not every such curve was filed as active; the % refers to the signal ratio). The procedure, abridged: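 HRE-bla ME-180 beta-lactamase reporter cells in medium with 0.5% dialyzed FBS, pre-incubated 5 h then exposed to compounds 17 h at 37C, 5% CO2; reporter induction read with CCF4-AM FRET substrate.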
Test [7] is described as follows: qHTS assay to identify small molecule agonists of H2AX - cell viability counter screen (AID 1224847; calls by dose curve; note: nearly all actives have a fitted effect of over 30% in size; note: potency is the fitted concentration of half-maximal effect). The procedure, abridged:
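CHO-K1 cells plated overnight at 37C, then exposed 3 h at 37C to compounds at 15 concentrations (0.76% DMSO final). Viability by CellTiter-Glo luminescence after 30 min at room temperature.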

Test [8] in a line: qHTS assay to identify small molecule antagonists of the estrogen related receptor (ERR) signaling pathway from Tox21 library (AID 1224848). Note: nearly all actives have a fitted effect of over 50% in size. Note: potency is the fitted concentration of half-maximal effect. The procedure, abridged:
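Luminescent reporter read-out (ONE-Glo) from NTP's ERR cell line after 18 h treatment at 37 C with DMSO-dissolved Tox21 compounds; cells pre-plated 6 h beforehand at 2,000 per well.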

A short description of test [9]: qHTS assay to identify small molecule agonists of the estrogen related receptor (ERR) signaling pathway from Tox21 library (AID 1224849; calls by dose curve; note: nearly all actives have a fitted effect of over 15% in size). Particulars: ERR reporter cell line, ONE-Glo luciferase, 18 h; at 92.4 µM (top of the series) unless noted. The procedure, abridged:
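ERR reporter cells (NTP line) pre-incubated 6 hours at 37 C, then exposed to compounds for 18 hours at 37 C. ONE-Glo luciferase luminescence was read after 30 minutes at room temperature.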

A short description of test [10]: qHTS RealTime-Glo MT Cell Viability Assay in HepG2 cells - 24 hour (AID 1224867). Note: nearly all actives have a fitted effect of over 50% in size. Note: potency is the fitted concentration of half-maximal effect. The method, boiled down: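 HepG2 cells (600/well) were dispensed with RealTime-Glo reagents, incubated 5 h at 37 °C, then treated with compounds in DMSO for up to 40 h. Nonlytic NanoLuc luminescence reflecting viable cells was read at each stated time point.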
Test [11] can be described thus: qHTS RealTime-Glo MT Cell Viability Assay in HEK293 cells - 32 hour (AID 1224868). Note: nearly all actives have a fitted effect of over 50% in size. Note: potency is the fitted concentration of half-maximal effect. The procedure, abridged:
(§1)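 HEK293 cells seeded with NanoLuc/prosubstrate reagent, rested 5 h at 37 C, then dosed and kept at 37 C up to 40 h. Nonlytic real-time luminescence from viable cells read at 0, 8, 16, 24, 32 and 40 h.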

Test [12] is described as follows: A CellTox Green Cytotoxicity Assay to monitor cytotoxicity in HEK293 cells - 0 hour (AID 1224869). Note: nearly all actives have a fitted effect of over 50% in size. The procedure, abridged:
(§2)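 HEK293 cells, 600/well, were preincubated 5 hours and then exposed to compounds at 37 C for up to 40 hours. A cell-impermeant cyanine dye staining dead-cell DNA was read by fluorescence at 0, 8, 16, 24, 32 and 40 h time points.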

Test [13] in a line: qHTS RealTime-Glo MT Cell Viability Assay in HepG2 cells - 40 hour (AID 1224870). Note: nearly all actives have a fitted effect of over 50% in size. The procedure, abridged: (§3)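 HepG2 cells (600/well) mixed with RealTime-Glo MT reagent, settled 5 h at 37 C/5% CO2 before compound addition. Nonlytic NanoLuc luminescence from viable-cell prosubstrate reduction read repeatedly during 40 h treatment at 37 C.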
A short description of test [14]: A CellTox Green Cytotoxicity Assay to monitor cytotoxicity in HEK293 cells - 40 hour (AID 1224871). Note: nearly all actives have a fitted effect of over 45% in size. The procedure, abridged: as §2
The nature of test [15]: qHTS RealTime-Glo MT Cell Viability Assay in HEK293 cells - 40 hour (AID 1224874). Note: nearly all actives have a fitted effect of over 50% in size. Note: potency is the fitted concentration of half-maximal effect. As to conditions: RealTime-Glo luminescence; max response: hits give low values. The procedure, abridged: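 600 cells/well were plated with the nonlytic NanoLuc/prosubstrate reagent, pre-incubated 5 h, then given 23 nL of compound in DMSO. Incubation at 37 C for 40 h, with luminescence from viable-cell-reduced substrate read repeatedly from 0 h.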

Test [16] is described as follows: A CellTox Green Cytotoxicity Assay to monitor cytotoxicity in HEK293 cells - 24 hour (AID 1224875). Note: nearly all actives have a fitted effect of over 45% in size. The procedure, abridged:
as §2

A short description of test [17]: A CellTox Green Cytotoxicity Assay to monitor cytotoxicity in HepG2 cells - 16 hour (AID 1224876). Note: nearly all actives have a fitted effect of over 45% in size. The method, boiled down:
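HepG2 cells, 600/well, preincubated 5 h with CellTox Green dye, then exposed to Tox21 compounds in DMSO at 37 C for up to 40 h. Dead-cell DNA fluorescence read at the indicated time point.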

Test [18] can be described thus: qHTS assay to identify small molecule agonists of H2AX (AID 1224845; active = well fitted activation curve with a large enough effect in the signal ratio in the repeat runs, not every such curve was filed as active; the % refers to the signal ratio). The procedure, abridged: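 Wild-type CHO-K1 cells, plated overnight, exposed 3hr at 37C to 15 concentrations (0.76% DMSO final). Lysed, then HTRF anti-pH2AX (S139) cryptate and anti-H2AX-d2 antibodies, 24 hr room temperature; 665/620 nm emission read.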
Test [19] in a line: qHTS RealTime-Glo MT Cell Viability Assay in HEK293 cells - 16 hour (AID 1224872). Note: nearly all actives have a fitted effect of over 50% in size. Note: potency is the fitted concentration of half-maximal effect. The method, boiled down:
as §1

Test [20] is described as follows: qHTS RealTime-Glo MT Cell Viability Assay in HepG2 cells - 8 hour (AID 1224873). Note: nearly all actives have a fitted effect of over 55% in size. Note: potency is the fitted concentration of half-maximal effect. The procedure, abridged: as §3
% is set by controls: 0 for no effect and ±100 for the full control effect.

Chain of Thyrotropin receptor (Homo sapiens) (P16473 whole entry, looked up): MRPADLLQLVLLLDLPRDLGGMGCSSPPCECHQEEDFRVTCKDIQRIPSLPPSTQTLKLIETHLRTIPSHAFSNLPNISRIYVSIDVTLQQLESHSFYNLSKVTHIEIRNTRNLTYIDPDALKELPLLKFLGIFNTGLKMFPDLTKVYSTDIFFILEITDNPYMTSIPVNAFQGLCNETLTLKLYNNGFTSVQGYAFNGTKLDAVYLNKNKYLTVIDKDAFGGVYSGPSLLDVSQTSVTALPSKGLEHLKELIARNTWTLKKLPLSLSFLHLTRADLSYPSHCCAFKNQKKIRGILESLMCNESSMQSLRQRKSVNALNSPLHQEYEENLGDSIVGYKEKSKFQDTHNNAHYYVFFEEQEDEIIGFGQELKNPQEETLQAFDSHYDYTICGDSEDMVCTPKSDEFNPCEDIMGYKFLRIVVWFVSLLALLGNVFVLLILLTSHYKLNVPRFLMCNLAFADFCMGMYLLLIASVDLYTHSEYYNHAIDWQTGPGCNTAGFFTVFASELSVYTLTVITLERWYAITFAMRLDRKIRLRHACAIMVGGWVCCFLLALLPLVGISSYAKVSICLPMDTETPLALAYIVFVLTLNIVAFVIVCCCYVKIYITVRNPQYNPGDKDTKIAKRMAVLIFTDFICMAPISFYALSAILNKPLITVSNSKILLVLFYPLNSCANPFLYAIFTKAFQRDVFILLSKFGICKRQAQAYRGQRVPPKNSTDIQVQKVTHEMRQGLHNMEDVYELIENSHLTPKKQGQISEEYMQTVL

Regarding `S=C1NC=NC2N=CNC12` (centres undefined), the Potency entry in test [1], in test [3], in test [4], in test [5], in test [6] and in test [10] was “inactive” in each case. The Potency entry in test [12], in test [13], in test [14], in [16] and in test [17] was “inactive” in each case. In addition, the Potency in test [2] was 0.486 µM (active); in test [7], 3.19 µM (active); in test [8], 19.3 µM (active); in test [11], 21.9 µM (active); in test [15], 17.4 µM (active). Further, in [9], the activity change, positive = activation was -55.5%.
Take `CCCC(C)C=O` (centres undefined): the Potency entry in test [1], in [2], in test [3], in test [4], in test [5] and in test [18] was “inactive” each time. For the same molecule, the Potency entry in test [6], in test [7], in test [8], in [10], in test [11] and in [12] was “inactive” each time. For the same molecule, the Potency entry in [13], in [14], in test [19], in test [20], in test [16] and in test [17] was “inactive” each time. Further, in test [15], the max response was 0.0424%.
For `O=C1CCC(=O)N1`, the Potency entry in test [1], in test [2], in [3], in [4], in test [5] and in test [18] was “inactive” in each case. Moreover, the Potency result in [6], in test [7], in test [8], in test [10], in test [12] and in [13] was “inactive” each time. The Potency result in test [14], in [16] and in [17] was “inactive” in each case. For the same molecule, the activity change, positive = activation in test [9] was 0.296%.
Turning to `CC/C=C(\C)C=O`, the Potency entry in test [1], in test [3], in test [4], in [5], in [18] and in test [6] was “inactive” in each case. For the same molecule, the Potency entry in test [7], in [8], in test [10], in [11], in test [12] and in test [13] was “inactive” each time. The Potency entry in test [14], in test [20], in [16] and in [17] was “inactive” throughout. Also, the activity change, positive = activation in [9] is 5.99%. Also, the max response in test [15] was 4.52%.
Regarding `COC(=O)c1ccc([N+](=O)[O-])cc1`, the Potency result in test [1], in test [3], in test [4], in test [5], in test [18] and in test [6] was “inactive” throughout. The Potency result in [7], in test [8], in test [10], in test [11], in test [12] and in test [13] was “inactive” in each case. In addition, the Potency entry in test [19], in test [16] and in [17] was “inactive” each time. The max response in test [15] is -4.75%.
For the molecule `CCCCCCCCOC(=O)c1cc(O)c(O)c(O)c1`, the Potency is 34.4 µM (active) in test [1]; 89.8 µM (active) in test [7]; 3.44 µM (active) in test [8]; 19.5 µM (active) in test [10]; 11 µM (active) in [11]; 6.92 µM (active) in test [19]. For the same molecule, the Potency is 17.4 µM (active) in test [20] and 11 µM (active) in test [15]. In addition, the Potency result in [3], in [4], in [5] and in test [12] was “inactive” in each case. Moreover, the activity change, positive = activation in test [9] is -45.2%.
